{
  "source": "PubChem BioAssay (EPA / NIEHS)",
  "key": {"[1]": {"assay": "ACEA_AR_agonist_AUC_viability: ACEA Biosciences xCELLigence Real-Time Cell Analysis on Androgen Receptor Agonism for Viability (AID 2283775);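 for AC50: viability read 80 hours after compound addition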", "method_in_brief": "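Viability endpoint from xCELLigence impedance in 22Rv1 prostate cells at 80 h. Eight-point series, 100 uM maximum final.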"}, "[2]": {"assay": "ACEA_ER_AUC_viability: ACEA Biosciences xCELLigence Real-Time Cell Analysis on Estrogen Receptor Agonism for Viability (AID 2283782);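 note: hit means loss of impedance signal meaning reduced cell growth or viability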", "method_in_brief": "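Viability endpoint: reduced impedance area under the curve relative to DMSO, recorded by real-time electrode sensing over ~80 h of continuous exposure. Duplicate plates of T47D in hormone-depleted medium; eight concentrations, 1:4 dilutions, 100 uM maximum.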"}, "[3]": {"assay": "ACEA_AR_antagonist_AUC_viability: ACEA Biosciences xCELLigence Real-Time Cell Analysis on Androgen Receptor Antagonism for Viability (AID 2283776);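 note: hits lower the growth signal relative to DMSO meaning cytotoxicity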", "method_in_brief": "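22Rv1 human prostate cancer cells were seeded on electrode plates, monitored overnight, then exposed to eight 1:4 dilutions from 100 uM final. Impedance-based growth kinetics at 80 h gave an AUC viability endpoint normalized to DMSO.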"}, "[4]": {"biological_target": "AR (gene 367) (UniProt P10275)", "sequence (P10275 whole entry, looked up)": "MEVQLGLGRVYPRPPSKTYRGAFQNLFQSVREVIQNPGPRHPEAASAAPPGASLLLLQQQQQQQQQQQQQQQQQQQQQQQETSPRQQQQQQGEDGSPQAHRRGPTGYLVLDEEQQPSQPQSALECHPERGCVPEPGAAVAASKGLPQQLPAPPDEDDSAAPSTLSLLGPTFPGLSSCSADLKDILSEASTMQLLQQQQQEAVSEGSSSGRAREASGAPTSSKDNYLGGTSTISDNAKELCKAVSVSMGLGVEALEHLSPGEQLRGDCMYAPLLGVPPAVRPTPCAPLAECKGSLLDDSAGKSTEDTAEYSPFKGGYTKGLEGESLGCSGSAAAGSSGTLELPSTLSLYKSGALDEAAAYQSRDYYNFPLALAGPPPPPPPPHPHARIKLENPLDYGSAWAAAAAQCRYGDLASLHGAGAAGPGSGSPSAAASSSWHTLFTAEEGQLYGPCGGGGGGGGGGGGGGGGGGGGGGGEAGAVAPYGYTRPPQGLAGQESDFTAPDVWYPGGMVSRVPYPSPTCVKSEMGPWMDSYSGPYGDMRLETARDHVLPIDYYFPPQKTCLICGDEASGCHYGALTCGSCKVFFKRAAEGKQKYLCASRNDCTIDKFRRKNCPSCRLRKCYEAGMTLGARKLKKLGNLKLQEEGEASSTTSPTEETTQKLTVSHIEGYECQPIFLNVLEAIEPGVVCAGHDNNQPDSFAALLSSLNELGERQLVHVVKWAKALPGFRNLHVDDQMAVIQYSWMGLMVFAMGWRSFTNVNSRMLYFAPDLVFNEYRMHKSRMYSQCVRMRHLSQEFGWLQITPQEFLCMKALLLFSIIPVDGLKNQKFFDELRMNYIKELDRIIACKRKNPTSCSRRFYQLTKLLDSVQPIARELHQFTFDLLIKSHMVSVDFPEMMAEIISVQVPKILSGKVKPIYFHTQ", "assay": "ACEA_AR_agonist_80hr: ACEA Biosciences xCELLigence Real-Time Cell Analysis on Androgen Receptor Agonism for Proliferation (AID 2283783);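 note: hits increase impedance growth signal above DMSO baseline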", "method_in_brief": "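Eight concentrations, 1:4 serial dilution from a 100 uM final top, in biological duplicate. Impedance-based real-time growth of 22Rv1 cells after overnight baseline, recorded hourly and read at 80 hours. Controls: testosterone, MG132, assay media.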"}, "[5]": {"biological_target": "AR (gene 367) (UniProt P10275)", "assay": "ACEA_AR_antagonist_80hr: ACEA Biosciences xCELLigence Real-Time Cell Analysis on Androgen Receptor Antagonism for Proliferation (AID 2283787);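 note: hits lower the impedance growth signal relative to DMSO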", "method_in_brief": "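Impedance-based real-time growth of 22Rv1 prostate cells, read 80 h after dosing. Eight concentrations, 1:4 series, top 100 uM final (0.5% DMSO), n = 2; signal decrease scored against DMSO.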"}},
  "note": "Results filed as inconclusive are left out. The source made the active and inactive calls. Rule for the calls: active = hit-call score of the fitted dose curve at least 0.9, where 1 is the maximum; inconclusive = response in the unintended direction; inactive = score below 0.9.",
  "data": [
    {"smiles": "COS(=O)(=O)O", "values": [
      {"measurement": "outcome", "setting": "[1]", "result": "inactive"},
      {"measurement": "outcome", "setting": "[2]", "result": "inactive"}
    ]},
    {"smiles": "CCc1ccc(O)c(OC)c1", "values": [
      {"measurement": "outcome", "setting": "[2]", "result": "inactive"}
    ]},
    {"smiles": "O=C(CC(=O)c1ccccc1)c1ccccc1", "values": [
      {"measurement": "outcome", "setting": "[3]", "result": "inactive"}
    ]},
    {"smiles": "OCC(O)c1ccccc1", "note": "(stereo not given)", "values": [
      {"measurement": "outcome", "setting": "[1]", "result": "inactive"},
      {"measurement": "outcome", "setting": "[2]", "result": "inactive"}
    ]},
    {"smiles": "CCOC(=O)CN", "values": [
      {"measurement": "outcome", "setting": "[2]", "result": "inactive"}
    ]},
    {"smiles": "CC1(C)CCC[C@]2(C)[C@H]3CCO[C@]3(C)CC[C@@H]12", "values": [
      {"measurement": "AC50", "setting": "[2]", "result": "76.2 µM (active)"}
    ]},
    {"smiles": "C=C(C)CNCC", "values": [
      {"measurement": "AC50", "setting": "[2]", "result": "25.7 µM (active)"}
    ]},
    {"smiles": "O=C(c1ccccc1)C(O)c1ccccc1", "note": "(stereo not given)", "values": [
      {"measurement": "outcome", "setting": "[3]", "result": "inactive"},
      {"measurement": "outcome", "setting": "[2]", "result": "inactive"}
    ]},
    {"smiles": "CCCC(C)=O", "values": [
      {"measurement": "outcome", "setting": "[1]", "result": "inactive"},
      {"measurement": "outcome", "setting": "[2]", "result": "inactive"}
    ]},
    {"smiles": "CC1CCC(C(C)C)C(O)C1", "note": "(stereo not given)", "values": [
      {"measurement": "outcome", "setting": "[1]", "result": "inactive"},
      {"measurement": "outcome", "setting": "[4]", "result": "inactive"},
      {"measurement": "outcome", "setting": "[5]", "result": "inactive"}
    ]},
    {"smiles": "O=[N+]([O-])c1ccc(O)cc1C(F)(F)F", "values": [
      {"measurement": "AC50", "setting": "[1]", "result": "12.3 µM (active)"},
      {"measurement": "AC50", "setting": "[2]", "result": "86.6 µM (active)"}
    ]},
    {"smiles": "CC(=O)Nc1ccc(C(=O)CCl)cc1", "values": [
      {"measurement": "AC50", "setting": "[2]", "result": "21.5 µM (active)"}
    ]},
    {"smiles": "O=C1OC2(c3ccccc31)c1ccc(O)c(Br)c1Oc1c2ccc(O)c1Br", "values": [
      {"measurement": "outcome", "setting": "[2]", "result": "inactive"}
    ]},
    {"smiles": "CC(C=O)Cc1ccc(C(C)(C)C)cc1", "note": "(stereo not given)", "values": [
      {"measurement": "outcome", "setting": "[1]", "result": "inactive"},
      {"measurement": "outcome", "setting": "[5]", "result": "inactive"}
    ]},
    {"smiles": "CN1C(=O)c2ccccc2C1=O", "values": [
      {"measurement": "outcome", "setting": "[1]", "result": "inactive"},
      {"measurement": "outcome", "setting": "[2]", "result": "inactive"}
    ]},
    {"smiles": "CC(=O)O[C@H]1C[C@@H]2CC[C@@]1(C)C2(C)C", "values": [
      {"measurement": "outcome", "setting": "[3]", "result": "inactive"},
      {"measurement": "outcome", "setting": "[2]", "result": "inactive"},
      {"measurement": "outcome", "setting": "[4]", "result": "inactive"},
      {"measurement": "outcome", "setting": "[5]", "result": "inactive"}
    ]},
    {"smiles": "COc1ccc(COC(C)=O)cc1", "values": [
      {"measurement": "outcome", "setting": "[2]", "result": "inactive"}
    ]},
    {"smiles": "CC(C)(C)c1ccc(C(=O)O)cc1", "values": [
      {"measurement": "AC50", "setting": "[2]", "result": "50 µM (active)"}
    ]}
  ]
}
